Inhibition data for 54 molecules are collected here from PubChem BioAssay AID2313 (Broad Institute, 2010).

Molecules are shown by their SMILES. In all, about 22,000 compounds went through this assay and about 460 (2.1%) were called active. Not shown: some 2% with an inconclusive outcome.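 Rule for the calls: active = mean inhibition across valid replicates above about 65% (limit read from the data); inconclusive = mean under the limit, yet half or more replicates past it; inactive = the rest.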 For the sample, actives were picked, then their nearest neighbours and some compounds at random.

The assay in a line: Hedgehog pathway signaling inhibitors, primary screen, luminescence, Shh-LIGHT2 cells, Gli-luciferase (AID 2313).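 Note: pathway switched on by Shh-conditioned medium diluted 1 in 25 in low serum.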 To be noted: Shh-LIGHT2 Gli-luciferase reporter, 30 h; active compounds read high.
With `Cc1ccc(C(=O)c2coc3ccc(O)c(CN(C)C)c23)cc1`, the inhibition was 38.9% (inactive).

For `C[C@@H]1O[C@@H](Oc2cc(O)c3c(=O)c(O[C@@H]4O[C@@H](C)[C@H](O)[C@@H](O)[C@H]4O)c(-c4ccc(O)cc4)oc3c2)[C@H](O)[C@H](O)[C@H]1O`, the inhibition is -11.3% (inactive).

For the molecule `C[C@@H]1CCCCO[C@H](CN(C)C(=O)NC2CCCCC2)[C@@H](C)CN([C@H](C)CO)C(=O)c2cc(NS(C)(=O)=O)ccc2O1`, the inhibition was -30.2% (inactive).

For the molecule `CC1(C)C2CC[C@]3(C)C(C(=O)C=C4[C@@H]5C[C@@](C)(C(=O)O)CC[C@]5(C)CC[C@]43C)[C@@]2(C)CC[C@@H]1O` (some centres undefined), the inhibition was 66.5% (active).

In the case of `C/C=C(/C)C(=O)O[C@H]1CC(C)(C)C[C@H]2C3=CCC4[C@@]5(C)CC[C@H](O[C@@H]6O[C@H](C(=O)O)[C@@H](O[C@@H]7O[C@H](CO)[C@H](O)[C@H](O)[C@H]7O[C@@H]7O[C@H](CO)[C@@H](O)[C@H](O)[C@H]7O)[C@H](O)[C@H]6O[C@@H]6O[C@@H](C)[C@H](O)[C@@H](O)[C@H]6O)C(C)(C)C5CC[C@@]4(C)[C@]3(C)[C@@H](O)[C@@H](O)[C@@]12CO` (some centres undefined), the inhibition was 99.7% (active).

Turning to `CC(C)NC(=O)N(C)C[C@@H]1Oc2ccc(NC(=O)C3CCCCC3)cc2CC(=O)N([C@H](C)CO)C[C@@H]1C`, the inhibition was -27.5% (inactive).

Regarding `Cc1ccc2nc(Nc3ccccc3)cc(C)c2c1`, the inhibition was 72.3% (active).

Turning to `Cc1cc(=O)[nH]c(SCc2cn3c(C)cc(C)nc3n2)n1`, the inhibition is -20.5% (inactive).

`Cc1cc(C(=O)Nc2cccc3c2O[C@@H](CN(C)Cc2ccncc2)[C@@H](C)CN([C@@H](C)CO)C3=O)n(C)n1`: the inhibition is -8.53% (inactive).

Turning to `CC1(C)CC[C@]2(C(=O)O)CC[C@]3(C)C(=CCC4[C@@]5(C)CC[C@H](OC6O[C@H](CO)[C@@H](O)[C@H](O[C@@H]7O[C@H](CO)[C@@H](O)[C@H](O)[C@H]7O)[C@H]6O)C(C)(C)C5CC[C@]43C)[C@@H]2C1` (some centres undefined), the inhibition is 107% (active).

Consider `CC1(C)CC[C@@]2(C(=O)O)C(C1)C1=CCC3[C@@]4(C)CC[C@H](O)C(C)(C)C4CC[C@@]3(C)[C@]1(C)C[C@H]2O` (some centres undefined), for which the inhibition is -24.6% (inactive).

With `C[C@H]1CN([C@@H](C)CO)C(=O)Cc2cc(NC(=O)Nc3ccccc3)ccc2O[C@H]1CN(C)S(=O)(=O)c1cn(C)cn1`, the inhibition is -32.8% (inactive).

Regarding `C[C@@H]1CN([C@H](C)CO)C(=O)c2cccc(NS(=O)(=O)c3ccc(Cl)cc3)c2O[C@@H]1CN(C)Cc1ccc(Oc2ccccc2)cc1`, the inhibition is 23.8% (inactive).

With `C[C@H](CO)N1C[C@H](C)[C@H](CN(C)CC2CC2)Oc2ccc(NS(=O)(=O)c3ccccc3)cc2CC1=O`, the inhibition is -5.84% (inactive).

On to `C[C@H]1CN([C@@H](C)CO)C(=O)c2cccc(NC(=O)C3CC3)c2O[C@@H]1CN(C)S(=O)(=O)c1ccc(F)cc1`, for which the inhibition is -1.67% (inactive).

As for `C[C@H]1CN([C@@H](C)CO)C(=O)c2cccc(NS(=O)(=O)c3ccc(F)cc3)c2O[C@@H]1CN(C)CC1CC1`, the inhibition was -16.6% (inactive).

Regarding `O=c1n(Cc2ccccc2)c2ccccc2n1Cc1ccccc1`, the inhibition is 96.1% (active).

Consider `COc1ccc(CCN=C2SCC(=O)N2Cc2ccccc2)cc1OC`, for which the inhibition is 13.3% (inactive).

For `O=C(CSc1nnc2n1CCCN2)c1ccccc1`, the inhibition is -28.2% (inactive).

In the case of `C[C@@H]1CN([C@H](C)CO)C(=O)c2cccc(NS(=O)(=O)c3cn(C)cn3)c2O[C@H]1CN(C)Cc1ccc(C(=O)O)cc1`, the inhibition is 24.8% (inactive).

Regarding `O=C(O)CCC(=O)N(Cc1ccccc1)Cc1cn(-c2ccccc2)nc1-c1cccnc1`, the inhibition was -8.01% (inactive).

Regarding `C=C1C2=CC(=O)O[C@@H](c3ccoc3)[C@]2(C)CCC1[C@@]1(C)C=CC(=O)C(C)(C)[C@@H]1CC(=O)OC` (some centres undefined), the inhibition was -0.584% (inactive).

As for `Cc1ccc2nc(C)c3c(c2c1)N(c1ccccc1)CC3`, the inhibition was 34.9% (inactive).

On to `COC(=O)c1sc(SC)c(-c2ccn(S(=O)(=O)c3ccc(Cl)cc3)n2)c1C`, for which the inhibition is 14.7% (inactive).

Regarding `C/C=C(/C)C(=O)O[C@H]1CC(C)(C)C[C@H]2C3=CCC4[C@@]5(C)CC[C@H](O[C@@H]6O[C@H](C(=O)O)[C@@H](O[C@@H]7O[C@H](CO)[C@H](O)[C@H](O)[C@H]7O[C@@H]7O[C@H](CO)[C@@H](O)[C@H](O)[C@H]7O)[C@H](O)[C@H]6O[C@@H]6O[C@@H](C)[C@H](O)[C@@H](O)[C@H]6O)C(C)(C)C5CC[C@@]4(C)[C@]3(C)[C@@H](OC(C)=O)[C@@H](O)[C@@]12COC(C)=O` (some centres undefined), the inhibition was 97.7% (active).

As to `C[C@@H]1CN([C@H](C)CO)C(=O)Cc2cc(NS(C)(=O)=O)ccc2O[C@H]1CN(C)S(=O)(=O)c1ccccc1`, the inhibition was -3.98% (inactive).

With `CC1(C)CC[C@]2(C(=O)O[C@@H]3O[C@H](CO)[C@@H](O)[C@H](O)[C@H]3O)CC[C@]3(C)C(=CCC4[C@@]5(C)CC[C@H](O[C@@H]6O[C@H](C(=O)O)[C@@H](O[C@@H]7OC[C@H](O)[C@H](O)[C@H]7O)[C@H](O)[C@H]6O)C(C)(C)C5CC[C@]43C)C2C1` (some centres undefined), the inhibition was 35.4% (inactive).

With `Cc1ccc(-c2c[n+](=O)c3c(n2[O-])CCC3)cc1`, the inhibition is -26.9% (inactive).

In the case of `COc1ccc(S(=O)(=O)Nc2ccc3c(c2)CC(=O)N([C@H](C)CO)C[C@H](C)[C@H](CN(C)CC2CC2)O3)cc1`, the inhibition is -6.58% (inactive).

As to `COc1ccc(S(=O)(=O)N(C)C[C@H]2Oc3c(NC(=O)Nc4ccc5c(c4)OCO5)cccc3C(=O)N([C@H](C)CO)C[C@@H]2C)cc1`, the inhibition was 18.1% (inactive).

Turning to `C=C1C(=O)O[C@H]2C3=C(C)C[C@H](OC(C)=O)C[C@]3(C)CC[C@@H]12`, the inhibition was -2.37% (inactive).

Take `C[C@@H]1CN([C@H](C)CO)C(=O)Cc2cc(NS(=O)(=O)c3ccc(Cl)cc3)ccc2O[C@@H]1CN(C)C`: the inhibition was -10.8% (inactive).

Consider `Cc1ccc(NC(=O)CC(=O)Nc2ccc(C)cc2)cc1`, for which the inhibition was -21.5% (inactive).

On to `C[C@@H]1CN([C@H](C)CO)C(=O)c2cccc(N(C)C)c2O[C@H]1CN(C)S(=O)(=O)c1cn(C)cn1`, for which the inhibition is 3.08% (inactive).

In the case of `C[C@H](CO)N1C[C@H](C)[C@H](CN(C)CC2CCCCC2)Oc2ccc(NC(=O)C3CCCCC3)cc2C1=O`, the inhibition was 21.2% (inactive).

With `O=C1c2ccccc2C(=O)N1CC1OCc2ccccc2CO1`, the inhibition was -41.8% (inactive).

In the case of `Cc1ccc(S(=O)(=O)Nc2ccc3c(c2)C(=O)N([C@H](C)CO)C[C@H](C)[C@@H](CN(C)S(=O)(=O)c2cccs2)O3)cc1`, the inhibition is -5.89% (inactive).

As to `O=C(Oc1ccc(Cl)cc1)c1csc(C2COc3ccccc3O2)n1` (centres undefined), the inhibition is -8.84% (inactive).

In the case of `C[C@H]1CN([C@@H](C)CO)C(=O)c2cc(NC(=O)Nc3ccccc3)ccc2O[C@H]1CN(C)S(C)(=O)=O`, the inhibition was -21% (inactive).

In the case of `COc1cc([C@H]2OC[C@H]3[C@@H]2CO[C@@H]3c2cc(OC)c(O[C@@H]3O[C@H](CO)[C@@H](O)[C@H](O)[C@H]3O)c(OC)c2)cc(OC)c1O`, the inhibition is 2.06% (inactive).

On to `COc1ccc(S(=O)(=O)N(C)C[C@@H]2OCCCC[C@@H](C)Oc3ccc(NS(C)(=O)=O)cc3C(=O)N([C@H](C)CO)C[C@@H]2C)cc1`, for which the inhibition is 54.6% (inactive).

On to `C[C@@H]1CN([C@H](C)CO)C(=O)Cc2cc(NS(=O)(=O)c3ccc(Cl)cc3)ccc2O[C@H]1CN(C)S(=O)(=O)c1cccs1`, for which the inhibition was -21.8% (inactive).

With `C[C@H]1CN([C@@H](C)CO)C(=O)c2cccc(NS(=O)(=O)c3ccc(F)cc3)c2O[C@@H]1CN(C)Cc1ccncc1`, the inhibition was 3.57% (inactive).

Turning to `CC(C)(O)C1=CCC23COC(C2)C(O)(C(=O)O)CCC13` (centres undefined), the inhibition was 12.8% (inactive).

With `Cc1ccc(NC(=O)c2cccc(N(C)C)c2)cc1NC(=O)c1ccc(O)cc1`, the inhibition was 83.8% (active).

Turning to `CC1OC(OC2C(OC3C(O[C@H]4CC[C@@]5(C)C(CC[C@]6(C)C5CC=C5[C@@H]7CC(C)(C)C[C@@H](O)[C@]7(C)CC[C@]56C)C4(C)C)OC(C(=O)O)C(O)C3O)OC(CO)C(O)C2O)C(O)C(O)C1O` (some centres undefined), the inhibition is 7.2% (inactive).

Regarding `COc1c2c(cc3occ(-c4ccc5c(c4)OCO5)c(=O)c13)OC(C)(C)C=C2`, the inhibition was 79.6% (active).

`C[C@H]1CN([C@@H](C)CO)C(=O)Cc2cc(NS(=O)(=O)c3ccc(F)cc3)ccc2O[C@H]1CN(C)Cc1ccc(C(F)(F)F)cc1`: the inhibition was 30.1% (inactive).

With `C[C@@H]1CN([C@H](C)CO)C(=O)Cc2cc(NC(=O)Nc3ccccc3)ccc2O[C@H]1CN(C)Cc1ccc(Cl)c(Cl)c1`, the inhibition is -42% (inactive).

As for `CCC/C=C/C(=O)OC1C(O)C23C(O)OC4(CCC5C6(C)CCC(OC7OC(C(=O)O)C(O)C(OC8OC(CO)C(O)C(O)C8OC8OC(C)C(O)C(O)C8OC8OCC(O)C(O)C8O)C7OC7OC(CO)C(O)C(O)C7O)C(C)(C)C6CCC5(C)C4(C)CC2OC(C)=O)C3CC1(C)C` (centres undefined), the inhibition is 104% (active).

On to `C[C@@H]1CN([C@@H](C)CO)C(=O)Cc2cc(NC(=O)Nc3ccc4c(c3)OCO4)ccc2O[C@@H]1CN(C)S(=O)(=O)c1ccc(Cl)cc1`, for which the inhibition was 38.3% (inactive).

For the molecule `O=S(=O)(NCCc1ccccc1)c1ccccc1`, the inhibition is -19.7% (inactive).

As to `C[C@@H]1CN([C@H](C)CO)C(=O)c2cccc(NC(=O)NC3CCCCC3)c2O[C@@H]1CN(C)CC1CCCCC1`, the inhibition was 23.2% (inactive).

Consider `C[C@@H]1CC[C@]2(C(=O)O)CC[C@]3(C)C(=CCC4[C@@]5(C)CC[C@H](O)[C@](C)(C(=O)O)C5CC[C@]43C)C2[C@]1(C)O` (some centres undefined), for which the inhibition was -18.2% (inactive).
